Data published in PubChem BioAssay (NCATS).
Results filed as inconclusive are left out. A number with no mark means an inactive call. Active and inactive are the calls of the source. Calls come from the whole dose curve; as a rule, active = well fitted cell-killing curve with a large enough effect; inconclusive = small, poorly fitted or top-dose-only effect, or effect the other way; inactive = no such curve, though single readings can be large or run the other way.

Assay: Viability qHTS for spleen associated tyrosine kinase inhibitor (SYKi) naive MV4-11 cells (AID 1963823); note: nearly all actives have a fitted effect of over 40% in size
Details: MV4-11 AML viability, CellTiter-Glo luminescence, 72 h; series mostly up to 45 µM; viability (% of control): at the top concentration
How it was run: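 Compounds were dispensed acoustically onto plates, MV4-11 cells (SYKi-naive) added at 500 per well, and plates incubated 72 hr at 37 C. CellTiter-Glo was added and luminescence measured after 10 min.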
Potency is the fitted concentration of half-maximal effect.

SMILES	viability (% of control)	Potency
COc1cc(/C=C/C(=O)O[C@@H]2C[C@](O)(C(=O)O)C[C@@H](O)[C@H]2O)ccc1O	94.6%	–
CC/C(C)=C/C(=O)OC1C(OC2(C)CCC3C(C4C(C)CCC42)C3(C)C)OC(C)C(O)C1O (configuration not stated)	–	8.93 µM (active)
CC1=C(C(=O)O[C@@H]2O[C@H](COC3OCC(O)C(O)C3O)[C@@H](O)[C@H](O)[C@H]2O)C(C)(C)CCC1 (some centres not stated)	61.4% [at 17.3 µM]	–
CC(C)C1NC(=O)CNC(=O)C2CCCN2C(=O)C(Cc2c[nH]c3ccccc23)NC(=O)CNC(=O)C(Cc2ccc(O)cc2)NC(=O)CNC1=O (configuration not stated)	88.6% [at 17.3 µM]	–
CC(=O)OCCC(C)CCC1C(C)(O)CCC2C(C)(C)CCCC21C (configuration not stated)	62.8%	–
CCOc1ccc(-c2ccc(Cn3c(CC(C)(C)C(=O)O)c(SC(C)(C)C)c4cc(OCc5ccc(C)cn5)ccc43)cc2)cn1	54.8%	–
COc1ccc(C2=CC(=O)OC2Cc2ccc(O)cc2)c(O)c1 (configuration not stated)	66.8%	–
CC/C=C/C(O)C(O)C1=C(C)C(=O)C2(O1)C(=O)NC(OC)(C(=O)c1ccccc1)C2O (configuration not stated)	83% [at 17.3 µM]	–
CC(C)(C)c1cc(Br)cc([C@H](CC(=O)O)NC(=O)CNC(=O)c2cc(O)cc(NC3=NCC(O)CN3)c2)c1 (some centres not stated)	85.6%	–
CN(C/C=C/C#CC(C)(C)C)Cc1cccc2ccccc12	76.8%	–
CC(C)C(C#N)O[C@@H]1O[C@H](CO[C@@H]2OC[C@](O)(CO)[C@H]2O)[C@@H](O)[C@H](O)[C@H]1O (some centres not stated)	84%	–
CC1(C)CC[C@]2(C(=O)O)CC[C@]3(C)C(=CCC4[C@@]5(C)CC[C@H](O[C@@H]6O[C@H](C(=O)O)[C@@H](O)[C@H](O[C@@H]7O[C@H](CO)[C@H](O)[C@H](O)[C@H]7O)[C@H]6O[C@@H]6O[C@H](CO)[C@@H](O)[C@H](O)[C@H]6O)C(C)(C)C5CC[C@]43C)[C@@H]2C1 (some centres not stated)	77.5% [at 4.97 µM]	–
